Drawing on PubChem BioAssay (NCATS), this text covers Potency and outcome for two compounds.

Records with an inconclusive call do not appear. A call without a number means that no potency is given here. Activity calls are given as the source filed them. Unless noted, calls come from the whole dose curve; as a rule, active = well fitted inhibition curve with a large enough effect; inconclusive = small, poorly fitted or top-dose-only effect; inactive = no such curve, though single readings can be large or run the other way.

Assay [1] has as its target Muscarinic acetylcholine receptor M1 (Rattus norvegicus) (UniProt P08482). As to the kind of experiment: qHTS Assay for Antagonists of Acetylcholine Muscarinic M1 Receptor: Measurement of IP-One Response (AID 944). Note: nearly all actives have a fitted effect of over 75% in size. Note: potency is the fitted concentration of half-maximal effect. The following applies: CHO-M1 cells, IP-One HTRF, antagonist mode; series mostly up to 46.1 µM. In outline: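 IP1 accumulation measured via TR-FRET between d2-IP1 and Eu-cryptate anti-IP1 antibody after carbachol (200 nM, EC80) stimulation for 30 min; rat M1-transfected CHO cells received compound 10 min before agonist.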
On the technique in general: Quantitative high-throughput screening tests each substance at several concentrations.

Assay [2] has as its target Pyruvate kinase (Leishmania mexicana) (UniProt Q27686). As to the kind of experiment: qHTS Validation Assay for Inhibitors of Leishmania Mexicana Pyruvate Kinase (AID 945). The following applies: purified L. mexicana pyruvate kinase, enzyme activity, E451W mutant enzyme; series mostly up to 57.5 µM. In outline:
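The enzyme is a highly purified E451W mutant of LmPYK used at 0.2 nM. It converts 0.5 mM PEP and 0.1 mM ADP over 1 h at room temperature; product ATP is quantified by luciferase luminescence relative to DMSO controls.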

Assay [3] addresses Pyruvate kinase PKM (Homo sapiens) (UniProt P14618). The experiment in a line: qHTS Assay for Activators of Human Muscle Pyruvate Kinase (AID 954; active = well fitted curve in the direction sought with a large enough effect, not every such curve was filed as active). The note with it: purified human muscle pyruvate kinase, luciferase-coupled luminescence, 1 h; series mostly up to 57.5 µM. In outline:
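ATP production by PKM2 detected via luciferase luminescence after 1 h room-temperature reaction (0.1 nM enzyme, PEP at Km 0.5 mM, ADP 0.1 mM, pH 7.2 imidazole buffer). Inhibition scaled to no-enzyme control; activation referenced to 0.3 nM enzyme wells.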

Chain of Pyruvate kinase PKM (Homo sapiens) (P14618 whole entry, looked up): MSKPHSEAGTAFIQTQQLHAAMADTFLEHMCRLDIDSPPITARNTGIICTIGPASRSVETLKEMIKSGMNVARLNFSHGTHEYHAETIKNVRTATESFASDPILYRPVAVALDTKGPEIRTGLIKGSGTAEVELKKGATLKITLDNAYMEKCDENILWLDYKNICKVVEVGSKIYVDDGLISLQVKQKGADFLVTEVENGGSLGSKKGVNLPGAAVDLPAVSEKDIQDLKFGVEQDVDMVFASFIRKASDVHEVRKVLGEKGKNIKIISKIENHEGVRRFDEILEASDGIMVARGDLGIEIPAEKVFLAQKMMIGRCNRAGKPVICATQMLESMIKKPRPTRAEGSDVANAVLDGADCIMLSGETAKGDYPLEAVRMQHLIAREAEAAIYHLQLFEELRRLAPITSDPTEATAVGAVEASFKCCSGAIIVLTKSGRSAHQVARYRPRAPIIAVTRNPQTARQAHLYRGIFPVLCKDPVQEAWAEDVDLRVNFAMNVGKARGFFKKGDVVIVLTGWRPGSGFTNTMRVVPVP
Chain of Pyruvate kinase (Leishmania mexicana) (Q27686 2-499 E452W): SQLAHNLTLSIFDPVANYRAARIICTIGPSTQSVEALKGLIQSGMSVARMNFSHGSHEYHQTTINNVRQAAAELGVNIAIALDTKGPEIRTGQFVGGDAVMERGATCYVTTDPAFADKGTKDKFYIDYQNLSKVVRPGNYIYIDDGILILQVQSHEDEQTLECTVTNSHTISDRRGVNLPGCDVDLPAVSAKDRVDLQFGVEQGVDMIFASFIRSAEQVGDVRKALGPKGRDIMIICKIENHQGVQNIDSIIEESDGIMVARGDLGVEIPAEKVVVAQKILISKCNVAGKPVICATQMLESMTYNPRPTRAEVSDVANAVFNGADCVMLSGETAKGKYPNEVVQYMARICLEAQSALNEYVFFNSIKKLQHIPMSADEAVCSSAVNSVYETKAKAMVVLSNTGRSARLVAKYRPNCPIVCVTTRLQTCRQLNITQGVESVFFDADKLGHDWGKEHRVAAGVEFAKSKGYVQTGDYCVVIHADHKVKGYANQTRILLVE
Chain of Muscarinic acetylcholine receptor M1 (Rattus norvegicus) (P08482 whole entry, looked up): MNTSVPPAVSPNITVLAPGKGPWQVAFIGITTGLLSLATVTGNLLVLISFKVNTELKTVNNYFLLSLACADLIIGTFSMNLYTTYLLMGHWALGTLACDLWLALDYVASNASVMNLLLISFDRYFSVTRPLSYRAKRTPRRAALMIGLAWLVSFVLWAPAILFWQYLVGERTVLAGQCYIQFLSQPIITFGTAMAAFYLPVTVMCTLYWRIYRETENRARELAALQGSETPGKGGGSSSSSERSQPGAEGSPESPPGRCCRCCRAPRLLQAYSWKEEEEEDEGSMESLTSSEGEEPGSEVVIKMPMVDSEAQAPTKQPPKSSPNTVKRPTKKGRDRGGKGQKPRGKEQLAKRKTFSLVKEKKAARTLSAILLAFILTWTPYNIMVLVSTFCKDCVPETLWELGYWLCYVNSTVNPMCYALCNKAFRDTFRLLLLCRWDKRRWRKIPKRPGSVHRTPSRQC

As to `CN1CCc2ccccc2Cc2[nH]c3ccccc3c2CC1`, the Potency in assay [1] is 15.8 µM (active). Moreover, the Potency result in assay [2] was “inactive”. Besides, the outcome in assay [3] was inactive.
For `CN(C)c1nc(N)c(C(=O)N=C(N)N)nc1Cl`, the Potency entry in assay [1] and in assay [2] was “inactive” in each case. Further, the call in assay [3] was inactive.
